Experiment [1] deals with Mast/stem cell growth factor receptor Kit (Homo sapiens) (UniProt P10721). As to conditions: at 1 µM.
The test system of experiment [2] is Mast/stem cell growth factor receptor Kit (Homo sapiens), P10721 [D816V]. As to conditions: at 0.1 µM.
Experiment [3] has the same test system. As to conditions: at 1 µM.
Experiment [4] has as its system Mast/stem cell growth factor receptor Kit (Homo sapiens), P10721 [T670I]. As to conditions: at 0.1 µM.
For experiment [5] the test system is unchanged. As to conditions: at 1 µM.
The subject of experiment [6] is Mast/stem cell growth factor receptor Kit (Homo sapiens), P10721 [V560G]. As to conditions: at 0.1 µM.
Experiment [7] shares this test system. As to conditions: at 1 µM.
Experiment [8] deals with Tyrosine-protein kinase Lck (Homo sapiens) (UniProt P06239). As to conditions: at 0.1 µM.
Tyrosine-protein kinase Lck (Homo sapiens), sequence (P06239 2-509 limits assumed): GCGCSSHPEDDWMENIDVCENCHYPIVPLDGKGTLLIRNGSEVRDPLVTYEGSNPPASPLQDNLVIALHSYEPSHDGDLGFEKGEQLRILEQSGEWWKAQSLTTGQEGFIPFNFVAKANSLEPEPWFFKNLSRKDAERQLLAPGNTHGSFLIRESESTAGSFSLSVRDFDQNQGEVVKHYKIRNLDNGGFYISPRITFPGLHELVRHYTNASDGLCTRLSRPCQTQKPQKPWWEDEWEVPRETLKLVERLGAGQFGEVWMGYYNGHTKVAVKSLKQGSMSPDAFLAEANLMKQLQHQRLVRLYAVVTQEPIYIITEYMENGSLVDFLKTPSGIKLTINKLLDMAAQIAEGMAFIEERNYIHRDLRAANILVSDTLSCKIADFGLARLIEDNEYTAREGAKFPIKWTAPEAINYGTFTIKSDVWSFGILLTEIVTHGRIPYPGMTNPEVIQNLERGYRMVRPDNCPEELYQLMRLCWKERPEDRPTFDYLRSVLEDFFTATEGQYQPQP
The target is the same in experiment [9]. As to conditions: at 1 µM.
The target in experiment [10] is Leukocyte tyrosine kinase receptor (Homo sapiens) (UniProt P29376). As to conditions: at 0.1 µM.
Leukocyte tyrosine kinase receptor (Homo sapiens), sequence (P29376 whole entry): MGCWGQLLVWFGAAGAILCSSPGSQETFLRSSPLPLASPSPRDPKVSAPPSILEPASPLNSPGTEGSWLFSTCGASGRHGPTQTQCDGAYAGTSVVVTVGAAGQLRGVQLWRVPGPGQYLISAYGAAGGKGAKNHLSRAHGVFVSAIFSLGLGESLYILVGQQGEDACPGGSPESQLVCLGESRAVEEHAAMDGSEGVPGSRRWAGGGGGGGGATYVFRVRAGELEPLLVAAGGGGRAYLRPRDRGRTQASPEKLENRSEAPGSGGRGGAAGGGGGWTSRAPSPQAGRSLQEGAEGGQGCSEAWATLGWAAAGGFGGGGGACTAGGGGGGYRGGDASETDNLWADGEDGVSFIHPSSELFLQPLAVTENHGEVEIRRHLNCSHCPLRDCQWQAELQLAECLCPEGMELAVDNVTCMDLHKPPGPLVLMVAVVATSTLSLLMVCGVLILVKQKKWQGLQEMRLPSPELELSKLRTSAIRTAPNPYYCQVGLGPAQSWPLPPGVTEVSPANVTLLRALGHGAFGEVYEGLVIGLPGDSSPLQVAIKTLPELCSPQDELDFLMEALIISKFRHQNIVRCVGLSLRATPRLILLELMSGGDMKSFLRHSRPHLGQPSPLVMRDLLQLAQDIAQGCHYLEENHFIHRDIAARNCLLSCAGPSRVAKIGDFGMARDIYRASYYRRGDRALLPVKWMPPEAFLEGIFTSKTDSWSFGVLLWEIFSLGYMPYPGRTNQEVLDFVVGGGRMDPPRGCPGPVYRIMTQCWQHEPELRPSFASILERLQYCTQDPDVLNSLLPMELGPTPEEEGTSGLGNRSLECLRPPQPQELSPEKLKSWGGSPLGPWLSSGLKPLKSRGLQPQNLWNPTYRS
The target is the same in experiment [11]. As to conditions: at 1 µM.
Experiment [12] addresses Tyrosine-protein kinase Lyn (Homo sapiens) (UniProt P07948). As to conditions: at 0.1 µM.
Experiment [13] shares this target. As to conditions: at 1 µM.
Experiment [14] has the same target. As to conditions: at 0.1 µM. The source holds these as a separate data set.
Experiment [15] has the same target. As to conditions: at 1 µM. The source holds these as a separate data set.
In experiment [16] the target is T1, Tyrosine-protein kinase Mer (Homo sapiens) (UniProt Q12866).
T1 sequence (whole entry): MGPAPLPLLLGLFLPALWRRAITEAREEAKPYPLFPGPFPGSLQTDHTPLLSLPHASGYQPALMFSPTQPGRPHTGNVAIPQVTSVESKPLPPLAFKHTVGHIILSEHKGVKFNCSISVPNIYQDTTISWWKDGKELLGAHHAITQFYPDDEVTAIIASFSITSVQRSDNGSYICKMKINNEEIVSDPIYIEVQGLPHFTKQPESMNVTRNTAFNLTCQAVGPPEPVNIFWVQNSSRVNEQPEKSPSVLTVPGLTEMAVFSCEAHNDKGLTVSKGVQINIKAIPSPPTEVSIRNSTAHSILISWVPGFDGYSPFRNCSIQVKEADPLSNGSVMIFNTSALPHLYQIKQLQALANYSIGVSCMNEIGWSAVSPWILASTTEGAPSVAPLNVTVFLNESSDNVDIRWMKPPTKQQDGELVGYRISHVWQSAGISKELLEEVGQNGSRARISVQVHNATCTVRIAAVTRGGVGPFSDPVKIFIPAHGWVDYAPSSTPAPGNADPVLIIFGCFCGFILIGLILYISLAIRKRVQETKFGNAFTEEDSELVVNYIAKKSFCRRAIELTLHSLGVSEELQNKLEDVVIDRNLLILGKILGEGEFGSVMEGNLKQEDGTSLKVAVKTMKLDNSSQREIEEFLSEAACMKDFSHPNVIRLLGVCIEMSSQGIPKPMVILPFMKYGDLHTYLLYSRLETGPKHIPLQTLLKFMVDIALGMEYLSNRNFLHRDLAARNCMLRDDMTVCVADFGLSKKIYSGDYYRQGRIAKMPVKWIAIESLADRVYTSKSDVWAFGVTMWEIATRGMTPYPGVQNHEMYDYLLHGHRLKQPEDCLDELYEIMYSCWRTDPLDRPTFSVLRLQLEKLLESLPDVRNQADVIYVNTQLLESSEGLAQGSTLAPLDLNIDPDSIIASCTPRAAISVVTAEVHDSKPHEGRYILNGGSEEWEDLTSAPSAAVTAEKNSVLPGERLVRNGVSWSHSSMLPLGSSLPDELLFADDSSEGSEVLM
As to conditions: at 0.1 µM.

Experiment [17] concerns the target T1, Tyrosine-protein kinase Mer (Homo sapiens). As to conditions: at 1 µM.
Experiment [18] deals with Hepatocyte growth factor receptor (Homo sapiens) (UniProt P08581). As to conditions: at 0.1 µM.
Hepatocyte growth factor receptor (Homo sapiens), sequence (P08581 whole entry): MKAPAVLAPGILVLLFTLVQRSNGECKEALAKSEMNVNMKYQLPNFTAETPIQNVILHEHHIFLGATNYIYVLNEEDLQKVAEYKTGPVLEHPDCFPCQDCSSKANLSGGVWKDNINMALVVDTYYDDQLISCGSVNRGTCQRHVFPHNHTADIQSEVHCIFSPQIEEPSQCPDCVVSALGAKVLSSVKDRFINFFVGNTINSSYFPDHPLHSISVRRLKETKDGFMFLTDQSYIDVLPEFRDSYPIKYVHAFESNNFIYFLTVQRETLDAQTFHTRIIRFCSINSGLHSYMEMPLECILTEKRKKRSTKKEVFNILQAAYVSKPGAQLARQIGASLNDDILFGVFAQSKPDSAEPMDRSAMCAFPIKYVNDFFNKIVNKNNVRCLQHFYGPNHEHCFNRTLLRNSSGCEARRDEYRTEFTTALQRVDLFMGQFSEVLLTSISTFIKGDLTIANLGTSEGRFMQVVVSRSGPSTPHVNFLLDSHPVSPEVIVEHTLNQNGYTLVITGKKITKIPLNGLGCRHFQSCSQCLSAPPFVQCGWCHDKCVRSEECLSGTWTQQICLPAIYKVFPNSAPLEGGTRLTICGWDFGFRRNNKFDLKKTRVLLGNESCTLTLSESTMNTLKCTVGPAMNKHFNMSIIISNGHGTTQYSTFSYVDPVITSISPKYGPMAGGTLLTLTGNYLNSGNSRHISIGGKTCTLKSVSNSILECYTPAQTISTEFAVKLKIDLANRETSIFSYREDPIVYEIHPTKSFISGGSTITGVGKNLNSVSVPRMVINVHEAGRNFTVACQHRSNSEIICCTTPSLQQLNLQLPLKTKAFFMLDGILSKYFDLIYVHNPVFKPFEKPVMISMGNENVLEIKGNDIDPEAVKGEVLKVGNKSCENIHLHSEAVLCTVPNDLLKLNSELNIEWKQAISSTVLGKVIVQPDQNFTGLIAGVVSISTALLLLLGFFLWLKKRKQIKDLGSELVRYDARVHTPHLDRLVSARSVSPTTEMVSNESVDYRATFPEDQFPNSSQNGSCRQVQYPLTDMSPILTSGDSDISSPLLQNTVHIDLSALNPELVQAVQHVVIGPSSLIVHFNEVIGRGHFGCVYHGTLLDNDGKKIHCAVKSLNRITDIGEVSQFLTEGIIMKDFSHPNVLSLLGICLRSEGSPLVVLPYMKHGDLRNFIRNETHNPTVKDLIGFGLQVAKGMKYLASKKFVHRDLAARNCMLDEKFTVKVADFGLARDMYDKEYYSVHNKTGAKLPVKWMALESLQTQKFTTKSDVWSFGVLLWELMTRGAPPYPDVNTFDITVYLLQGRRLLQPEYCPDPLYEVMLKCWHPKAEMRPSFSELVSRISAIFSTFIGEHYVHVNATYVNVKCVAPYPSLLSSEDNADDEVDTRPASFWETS
Experiment [19] has the same target. As to conditions: at 1 µM.
For experiment [20], the target named is T2, Muscle, skeletal receptor tyrosine-protein kinase (Homo sapiens) (UniProt O15146).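 Also: values are mean inhibition of MuSK from the GSK PKIS kinase screening panel.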
T2 sequence (whole entry): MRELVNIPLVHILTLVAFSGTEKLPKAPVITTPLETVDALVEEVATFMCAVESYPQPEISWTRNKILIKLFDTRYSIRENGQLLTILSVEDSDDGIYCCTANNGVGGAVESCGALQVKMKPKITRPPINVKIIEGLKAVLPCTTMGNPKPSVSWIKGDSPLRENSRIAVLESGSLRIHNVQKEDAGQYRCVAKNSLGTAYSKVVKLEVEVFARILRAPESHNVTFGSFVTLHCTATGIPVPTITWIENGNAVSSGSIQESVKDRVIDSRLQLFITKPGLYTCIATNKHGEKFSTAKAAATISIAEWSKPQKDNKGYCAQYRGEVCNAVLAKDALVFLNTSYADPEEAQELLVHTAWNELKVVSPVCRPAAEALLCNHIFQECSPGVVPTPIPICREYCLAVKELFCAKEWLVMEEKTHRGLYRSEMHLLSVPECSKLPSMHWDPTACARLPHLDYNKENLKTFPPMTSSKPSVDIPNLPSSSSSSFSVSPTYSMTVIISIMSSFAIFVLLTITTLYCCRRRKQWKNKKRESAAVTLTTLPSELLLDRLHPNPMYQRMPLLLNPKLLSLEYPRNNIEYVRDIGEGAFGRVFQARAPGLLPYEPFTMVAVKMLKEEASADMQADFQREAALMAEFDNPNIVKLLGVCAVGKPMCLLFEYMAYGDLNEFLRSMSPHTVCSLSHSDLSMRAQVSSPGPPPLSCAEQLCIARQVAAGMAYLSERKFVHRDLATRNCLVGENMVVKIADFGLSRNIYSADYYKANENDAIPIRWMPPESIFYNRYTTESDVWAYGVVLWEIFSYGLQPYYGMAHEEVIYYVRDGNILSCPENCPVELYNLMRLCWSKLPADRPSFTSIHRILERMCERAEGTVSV
As to conditions: at 0.1 µM.

This note sets out measurements from ChEMBL document CHEMBL1961873, “Compounds: GSK PKIS; Assays: Nanosyn kinase panel” (2012).

Mast/stem cell growth factor receptor Kit (Homo sapiens), sequence (P10721 whole entry): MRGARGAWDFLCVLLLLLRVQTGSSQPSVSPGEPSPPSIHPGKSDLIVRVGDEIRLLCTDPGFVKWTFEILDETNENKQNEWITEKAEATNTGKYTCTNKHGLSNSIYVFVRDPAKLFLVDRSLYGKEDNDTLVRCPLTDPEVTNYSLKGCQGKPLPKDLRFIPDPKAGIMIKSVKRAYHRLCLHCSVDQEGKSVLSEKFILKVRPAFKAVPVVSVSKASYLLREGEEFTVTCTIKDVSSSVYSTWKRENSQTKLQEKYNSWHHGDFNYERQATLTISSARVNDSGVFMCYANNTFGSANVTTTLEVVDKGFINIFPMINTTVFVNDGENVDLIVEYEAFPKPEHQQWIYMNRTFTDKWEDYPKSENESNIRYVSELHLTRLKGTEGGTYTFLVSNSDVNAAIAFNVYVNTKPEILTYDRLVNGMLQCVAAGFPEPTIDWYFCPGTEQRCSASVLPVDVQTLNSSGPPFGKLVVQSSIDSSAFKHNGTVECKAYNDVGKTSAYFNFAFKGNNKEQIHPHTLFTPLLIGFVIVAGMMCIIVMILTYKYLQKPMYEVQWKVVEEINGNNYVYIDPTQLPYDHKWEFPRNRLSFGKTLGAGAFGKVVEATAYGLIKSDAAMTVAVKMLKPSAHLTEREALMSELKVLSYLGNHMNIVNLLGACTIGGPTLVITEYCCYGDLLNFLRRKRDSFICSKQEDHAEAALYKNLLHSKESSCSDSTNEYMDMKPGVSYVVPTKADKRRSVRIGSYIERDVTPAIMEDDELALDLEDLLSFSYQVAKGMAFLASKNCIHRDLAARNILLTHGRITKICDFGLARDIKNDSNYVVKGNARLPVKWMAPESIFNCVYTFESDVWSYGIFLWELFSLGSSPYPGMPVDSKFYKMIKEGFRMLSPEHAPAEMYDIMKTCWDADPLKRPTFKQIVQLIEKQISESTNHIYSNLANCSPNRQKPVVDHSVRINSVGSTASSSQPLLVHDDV
Tyrosine-protein kinase Lyn (Homo sapiens), sequence (P07948 2-512 limits assumed): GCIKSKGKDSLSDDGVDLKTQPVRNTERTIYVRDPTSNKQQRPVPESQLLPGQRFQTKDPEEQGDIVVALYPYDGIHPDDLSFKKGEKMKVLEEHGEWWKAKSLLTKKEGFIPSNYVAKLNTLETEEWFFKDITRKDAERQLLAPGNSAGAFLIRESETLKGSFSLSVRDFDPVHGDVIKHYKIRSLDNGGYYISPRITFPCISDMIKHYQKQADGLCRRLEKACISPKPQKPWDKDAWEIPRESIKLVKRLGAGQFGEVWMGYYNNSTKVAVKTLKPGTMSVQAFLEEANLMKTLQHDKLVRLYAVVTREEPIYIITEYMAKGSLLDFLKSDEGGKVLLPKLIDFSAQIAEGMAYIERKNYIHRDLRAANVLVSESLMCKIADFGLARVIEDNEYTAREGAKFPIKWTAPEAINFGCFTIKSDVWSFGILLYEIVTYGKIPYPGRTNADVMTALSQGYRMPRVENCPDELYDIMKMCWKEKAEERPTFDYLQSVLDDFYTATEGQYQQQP
Mast/stem cell growth factor receptor Kit (Homo sapiens), P10721 [T670I], sequence (P10721 whole entry T670I): as the sequence (P10721 whole entry) above, with T670I counted along it
Mast/stem cell growth factor receptor Kit (Homo sapiens), P10721 [V560G], sequence (P10721 whole entry V560G): as the sequence (P10721 whole entry) above, with V560G counted along it
Mast/stem cell growth factor receptor Kit (Homo sapiens), P10721 [D816V], sequence (P10721 whole entry D816V): as the sequence (P10721 whole entry) above, with D816V counted along it

As for `CCCN(CCS(C)(=O)=O)Cc1ccc(-c2ccc3ncnc(Nc4ccc(OCc5cccc(F)c5)c(Cl)c4)c3c2)o1`, the inhibition stood at 4.79% in experiment [1]; 1.86% in [2]; 4.14% in experiment [3]; 2.58% in experiment [4]; 3.62% in experiment [5]; 1.8% in [6]. The inhibition in experiment [7] turned out to be 3.3%; in [8] it was 2.06%; in [9], 5.97%; in [10], 2.12%; in [11], 5.18%; in [12], 4.64%. In addition, the inhibition in experiment [13] turned out to be 7.93%; in experiment [14] it was 2.71%; in experiment [15], 6.38%; in experiment [16] it was 4.13%; in experiment [17] it was 7.18%; in experiment [18], 2.91%. For the same molecule, the figures for the inhibition in [19] and in experiment [20] were 5.26% and 3.54%, respectively.
For the molecule `COc1cc(/C=N/Nc2ncnc3[nH]ncc23)ccc1O`, the inhibition came to 49.4% in experiment [1]; 8.85% in experiment [2]; 12.9% in [3]; 0.9% in experiment [4]; 7.67% in experiment [5]; 1.4% in experiment [6]. Besides, the inhibition stood at 6.17% in experiment [7]; 12.5% in experiment [8]; 54.7% in [9]; 4.08% in experiment [10]; 12.2% in experiment [11]; 16.8% in [12]. In addition, the inhibition in [13] turned out to be 63.9%; in experiment [14], 12.6%; in experiment [15] it was 59.6%; in [16] it was 1.2%; in experiment [17] it was 9.92%; in experiment [18], 1.87%. Also, the inhibition in [19] was 14.9%; in experiment [20], 5.09%.
`CNC(=O)c1cncc(/C=C/c2ccccc2Cl)c1`: the inhibition in experiment [1] was 10.7%; in [2] it was -0.76%; in [3], 3.85%; in experiment [4], -1.89%; in experiment [5], 3.4%; in experiment [6], 2.25%. Besides, the inhibition in [7] is 8.8%; in experiment [8], 4.51%; in experiment [9], 5.49%; in experiment [10] it was -0.19%; in experiment [11], 1%; in experiment [12] it was 1.6%. The inhibition stood at 11.3% in experiment [13]; 1.83% in experiment [14]; 8.12% in experiment [15]; 3.56% in experiment [16]; 2.42% in experiment [17]; 3.72% in experiment [18]. Moreover, the results for the inhibition in experiment [19] and in experiment [20] were 4.48% and 0.71%, respectively.
Consider `CCN1CCC(CC(=O)Nc2n[nH]c3nnc(-c4cccc(F)c4F)cc23)CC1`, for which the inhibition was found to be 0.38% in experiment [1]; 0.53% in [2]; 0.47% in experiment [3]; 0.27% in experiment [4]; 1.83% in experiment [5]; 1.48% in experiment [6]. The inhibition is -0.83% in [7]; 2.01% in experiment [8]; 6.17% in experiment [9]; 2.06% in experiment [10]; 1.45% in experiment [11]; 3.32% in [12]. In addition, the inhibition was 3.55% in [13]; 2.16% in [14]; 2.2% in [15]; -1.66% in [16]; -0.36% in experiment [17]; 4.54% in experiment [18]. The inhibition in experiment [19] came out at 9.2%; in experiment [20] it was 1.85%.
On to `CC(C)(CO)CNC(=O)c1ccc2c(c1)/C(=N/Nc1ccc(S(N)(=O)=O)cc1)C(=O)N2`, for which the inhibition in experiment [1] is 6.13%; in [2] it was -0.32%; in experiment [3], 9.15%; in experiment [4] it was -1.23%; in [5], -1.94%; in experiment [6], -0.35%. Further, the inhibition was 1.1% in experiment [7]; 0.12% in [8]; 3.08% in [9]; -1.7% in experiment [10]; -1.87% in [11]; -1.12% in [12]. Also, the inhibition in experiment [13] was 9.87%; in experiment [14] it was -1.58%; in experiment [15], 8.71%; in [16] it was -2.26%; in experiment [17], 1.33%; in experiment [18], 9.65%. In addition, the inhibition worked out at 9.33% in experiment [19] and 3.03% in experiment [20].
Turning to `CCCN1CCC(c2ccc(Nc3nc(Nc4cc(F)ccc4C(N)=O)c4cc[nH]c4n3)c(OC)c2)CC1`, the inhibition in experiment [1] is 23.6%; in experiment [2], 7.89%; in experiment [3], 4.96%; in experiment [4] it was 4.05%; in experiment [5], 8.96%; in experiment [6], -2.53%. Also, the inhibition stood at 1.43% in [7]; 2.44% in experiment [8]; 9.44% in experiment [9]; 94.6% in experiment [10]; 95% in [11]; 6.55% in [12]. The inhibition in experiment [13] worked out at 11.2%; in [14], 4.92%; in experiment [15], 7.3%; in [16] it was 2.18%; in [17], 20%; in experiment [18], 8.25%. In addition, the inhibition in experiment [19] was found to be 22.9%; in [20] it was 4.34%.
